# Results as given in PMC5540273 (PLoS ONE, 2017).
# Legend:
# Details in all cases: concentration: 1 μM, replicates: in singlicate; n = 1
# [1] = system: T1, LKB1
# T1 construct: gene STK11
# [2] = system: T2, LOK
# T2 construct: gene STK10
# [3] = system: LRRK2
# [4] = system: LTK
# [5] = system: LYN
# [6] = system: T3, LZK
# T3 construct: gene MAP3K13
# [7] = system: MAK
# [8] = system: MAP3K15
# [9] = system: MAP3K1
# [10] = system: MAP3K2
# 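Note: KINOMEscan kinase panel screen.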
Compound,%Inh [1] [%],%Inh [2] [%],%Inh [3] [%],%Inh [4] [%],%Inh [5] [%],%Inh [6] [%],%Inh [7] [%],%Inh [8] [%],%Inh [9] [%],%Inh [10] [%]
COc1cc2ncnc(Nc3ccc(OCc4ccccc4Br)c(Cl)c3)c2cc1OC.Cl [GI261590],0,96.6,0,14,30,10,33,0,4,0
Cn1ccc2ncnc(Nc3ccc(Oc4cccc(Cl)c4)c(Cl)c3)c21,0,55,5,11,4,0,26,11,29,17
O=C(NCCCN1CCCC1=O)c1cnc(NCc2cc(Cl)ccc2Cl)nc1NC1CCNCC1,0,4,0,0,1,0,84,0,0,79
FC(F)(F)c1ccc(-c2cc(-c3c[nH]nc3-c3ccccn3)ccn2)cc1 [GW599550],12,0,7,21,0,29,11,0,5,0
Cc1ccc(NC(=O)c2cccc(C#N)c2)cc1-c1ccc(C(=O)Nc2ccncc2)cc1 [GSK1398463],0,0,28,0,69,0,36,0,12,0
CNc1nccc(-c2c(-c3ccc(F)cc3)ncn2CCCN2CCOCC2)n1 [SB-222516],0,0,0,0,0,0,0,0,21,5
CN1CCC(n2cnc(-c3ccc(F)cc3)c2-c2ccnc(NC3CCNCC3)n2)CC1 [SB-229482],27,0,0,0,15,0,29,0,4,0
CCc1nc(-c2cccc(N(C)S(=O)(=O)c3ccccc3)c2)c(-c2ccnc(Nc3ccc(N4CCN(C(C)=O)CC4)nc3)n2)s1 [GSK1645895],4,15,0,0,4,0,22,0,22,0
Cl.O=S(=O)(c1cccc(F)c1)c1ccc(Nc2ncnc3cc(Br)sc23)cc1Cl [GSK306886],10,6,0,0,0,0,10,0,24,7
Fc1cccc(COc2ccc(Nc3ncnc4cc[nH]c34)cc2Cl)c1,0,29,9,18,0,20,9,50,21,11
O=C(Nc1n[nH]c2nc(-c3ccco3)c(Br)cc12)c1ccc(CN2CCCC2)cc1.O=C(O)[C@H](O)[C@@H](O)C(=O)O [SB-742352],0,14,0,21,50,0,20,0,0,0
Cl.Cn1ccc(-c2cccc(Nc3ccnc4cc(-c5nccs5)ccc34)c2)n1 [GW525701],0,72,0,0,0,48,0,0,10,0
CCc1nc(-c2cccc(C)c2)c(-c2ccnc(NC(=O)c3ccccc3)c2)s1,0,11,3,10,8,42,16,2,2,0
FC(F)(F)c1cc(Nc2nccc(-c3c(-c4ccc(Cl)cc4)nn4ncccc34)n2)ccc1Cl [GW829351],0,6,0,0,0,0,0,0,0,0
Cn1cc(-c2ccc3c(c2)CCN3C(=O)Cc2cccc(C(F)(F)F)c2)c2c(N)ncnc21 [GSK2606414],0,0,43,15,0,0,0,0,3,9
Fc1ccc(Nc2nccc(-c3c(-c4ccc(Cl)cc4)nn4ncccc34)n2)cc1F [GW829058],8,28,0,6,24,5,12,24,22,27
COc1ccc(NC(=O)c2ccc(-c3cc(-c4nnc(C)o4)ccc3C)cc2)cc1 [GW595885],0,0,42,0,32,12,47,0,2,1
O=C(c1ccc(-c2cc(-c3c[nH]nc3-c3ccccn3)ccn2)cc1)N1CCCC1 [GW792479],0,0,10,0,0,0,0,0,0,0
CC(C)N1CCC(n2cnc(-c3ccc(F)cc3)c2-c2ccnc(N)n2)CC1 [SB-223132],0,0,28,2,22,0,0,0,0,0
CCCc1ccc(S(=O)(=O)NC2CCN(c3ccnc(Nc4ccc(OC)cc4)n3)C2)cc1 (centres unmarked) [GSK1379737],6,0,0,100,0,25,16,0,1,1
Fc1cccc(COc2ccc(Nc3ncnc4sc(-c5ccc[nH]5)cc34)cc2Cl)c1 [GW707818],17,28,0,1,0,82,36,0,4,0

Compound,%Inh [1] [%],%Inh [2] [%],%Inh [3] [%],%Inh [4] [%],%Inh [5] [%],%Inh [6] [%],%Inh [7] [%],%Inh [8] [%],%Inh [9] [%],%Inh [10] [%]
CCC(CC)(CC)n1cnc2c(N)ncnc21 [SKF-97620],70,23,9,6,0,36,12,24,21,40
CNc1nccc(-c2c(-c3ccc(F)cc3)ncn2C2CCN(C)CC2)n1 [SB-222903],0,3,0,0,0,0,0,0,0,0
COc1ccc(Nc2nccc(N3CCC(NC(=O)Nc4ccc5c(c4)OCO5)C3)n2)cc1 (centres unmarked) [GSK1379745],4,0,1,18,1,39,20,3,12,14
Nc1nc(-c2ccccn2)c(-c2ccnc3ccccc23)s1 [GW548057],8,0,0,0,0,51,12,11,10,0
CC(C)(C)c1ccc(-n2cnc3c(N)ncnc32)cc1 [SKF-97263],0,2,22,6,5,0,8,16,8,1
CC(C)(C)OC(=O)NC1CCCN(c2cc(-c3ccc4c(N)n[nH]c4c3)nc(N)n2)C1 (centres unmarked) [GSK2286096],0,0,0,0,0,0,17,0,10,0
c1ccc(-c2ccc3c(-c4ccnc(Nc5ccc6c(c5)OCCO6)n4)cnn3n2)cc1 [GW818941],0,17,29,0,0,0,100,11,1,0
Nc1nc(-c2ccc3c(N)n[nH]c3c2)cc(N2CCC[C@@H](C(=O)Nc3ccccc3)C2)n1.O=C(O)C(F)(F)F.O=C(O)C(F)(F)F [GSK2288359],6,0,0,15,0,0,29,2,15,0
C[C@@H]1CCN(C(=O)CO)C[C@@H]1N(C)c1ncnc2[nH]ccc12,0,5,0,27,8,10,0,0,0,0
Cc1ccc(C)c(NC(=O)NCCNc2ccnc(Nc3ccc(F)cc3)n2)c1 [GSK1379878],14,0,0,0,0,0,22,0,0,0
Clc1ccc(-c2cc(-c3c[nH]nc3-c3ccccn3)ccn2)cc1 [GW681251],0,30,46,0,0,0,14,0,26,3
Fc1ccc(-c2ncn(CCCNCc3ccccc3)c2-c2ccncc2)cc1,27,19,0,0,22,12,5,10,15,0
C[C@H]1CC[C@@H](C(=O)Nc2ccccc2)CN1c1cc(-c2ccc3c(N)n[nH]c3c2)nc(N)n1 [GSK2283293],15,0,0,0,0,0,12,0,0,0
Cn1ccc2ncnc(Oc3ccc(NC(=O)Nc4cccnc4)c(Cl)c3)c21,11,35,0,6,5,0,0,0,0,0
Cc1ccc(O)cc1Nc1cc(C(F)(F)F)nc2ccc(-c3ccncc3)cc12 [GW630823],0,5,0,0,1,0,7,0,0,1
COc1ccc(NC(=O)Nc2ccc(C)c(-c3ccc(C(=O)Nc4ccncc4)cc3)c2)cc1 [GSK1398475],0,0,0,7,34,0,10,0,0,0
N#Cc1ccc(Oc2ccc(Nc3ncnc4cc[nH]c34)cc2Cl)cc1,29,18,0,6,0,0,13,43,0,9
Clc1cc(Nc2ncnc3cc[nH]c23)ccc1OCc1ccccn1,10,30,0,14,15,0,42,46,7,2
COc1ccc(Nc2nccc(N3CCC(NC(=O)c4cccc(NC(C)=O)c4)C3)n2)cc1 (centres unmarked) [GSK1379732],22,0,0,0,0,46,14,0,0,0
CS(=O)(=O)CCNCc1nc(-c2ccc3ncnc(Nc4ccc(OCc5cccc(F)c5)c(Cl)c4)c3c2)cs1.Cl [GW583340],17,20,0,0,0,0,23,0,0,0
